Consider 28 compounds from ChEMBL document CHEMBL1157539, “Thousands of chemical starting points for antimalarial lead identification” (Nature, 2010).

Format in all cases: functional
Test [1] relates to Plasmodium falciparum. Kind of test: GSK_TCMDC: Inhibition of Plasmodium falciparum 3D7 in whole red blood cells, using parasite LDH activity as an index of growth. Test compounds present at 2uM.
For test [2], the system named is Plasmodium falciparum. Kind of test: GSK_TCMDC: Inhibition of Plasmodium falciparum Dd2 in whole red blood cells, using parasite LDH activity as an index of growth. Test compounds present at 2uM.
The subject of the next test is HepG2. In words: GSK_TCMDC: Percent inhibition of human HepG2 cell line. Test compounds present at 10uM.

Consider `CC[C@H](C)CNC(=O)c1cncc(-c2cccc(CNC3Cc4ccccc4C3)c2)c1.O=C(O)C(F)(F)F`, for which the Inhibition (usually the relative decrease from the control value, in per cent) amounted to 100% in the test on Plasmodium falciparum [1], 76% in the test on Plasmodium falciparum [2] and 5% with HepG2.

Take `c1ccc(-c2nc(NCCCn3ccnc3)cc(-c3ccncc3)n2)cc1`: the results for the Inhibition with Plasmodium falciparum [1], in the test on Plasmodium falciparum [2] and in the test on HepG2 were 100%, 100% and 42%, respectively.

For `Cn1cncc1-c1ccc2ncnc(Nc3ccc4c(cnn4Cc4ccccc4)c3)c2c1`, the Inhibition in the test on Plasmodium falciparum [1] is given as 100%; in the test with Plasmodium falciparum [2], 99%; in the test with HepG2 it was 1%.

For `N#Cc1cccc(NC(=O)Nc2cccc(-c3cccc(-c4nc5cc(C(F)(F)F)ccc5[nH]4)c3)c2)c1`, the Inhibition is on record as 100% with Plasmodium falciparum [1], 99% in the test with Plasmodium falciparum [2] and 74% in the test on HepG2.

Take `COc1ccc(NC(C)C(=O)Nc2ccc(Br)cc2)cc1S(=O)(=O)N1CCCCC1` (centres undefined): the Inhibition in the test on Plasmodium falciparum [1] was 99%; in the test with Plasmodium falciparum [2], 97%; in the test on HepG2, 2%.

Regarding `COc1ccc(C(=O)NC2CCN(c3ccnc4cc(Cl)ccc34)C2)cc1.O=C(O)C(F)(F)F` (centres undefined), the Inhibition is given as 100% in the test with Plasmodium falciparum [1], 100% in the test on Plasmodium falciparum [2] and 31% with HepG2.

With `CCc1c(C)nc(-n2nc(C)cc2NC(=O)C2c3ccccc3Oc3ccccc32)[nH]c1=O`, the Inhibition with Plasmodium falciparum [1] is recorded as 89%; in the test with Plasmodium falciparum [2], 80%; in the test on HepG2, 37%.

On to `O=C1C(c2ccccc2)=C(Nc2cccc([N+](=O)[O-])c2)c2ccccc21`, for which the Inhibition in the test on Plasmodium falciparum [1] was found to be 88%; in the test with Plasmodium falciparum [2], 88%; with HepG2 it was 0%.

Take `CCn1c(-c2nc(-c3ccc4c(c3)OCO4)cnc2N)nc2cnccc21`: the values for the Inhibition in the test on Plasmodium falciparum [1], with Plasmodium falciparum [2] and in the test with HepG2 were 100%, 98% and 94%, respectively.

On to `O=C(/C=C/c1ccc(Cl)c(Cl)c1)NCCCCCN1CCC(NC(=O)NC2CCCCCC2)CC1`, for which the Inhibition in the test on Plasmodium falciparum [1] was 99%; in the test with Plasmodium falciparum [2], 41%; with HepG2, 15%.

For `Cc1cc(-c2ccc3c(c2)CCN(CCC2CCC(NC(=O)/C=C/c4cccc(F)c4)CC2)CC3)on1.Cl` (centres undefined), the Inhibition in the test on Plasmodium falciparum [1] stood at 95%; with Plasmodium falciparum [2] it was 19%; in the test with HepG2, 23%.

With `Cc1cccc2nc(-c3cccc(-c4cccc(NC(=O)c5ccc(=O)[nH]n5)c4)c3)[nH]c12`, the figures for the Inhibition in the test with Plasmodium falciparum [1], in the test with Plasmodium falciparum [2] and with HepG2 were 100%, 32% and 10%, respectively.

As for `Cc1cc(-c2cccc(CNCc3ccc(F)cc3)c2)ccc1S(=O)(=O)NCCN1CCCC1.O=C(O)C(F)(F)F`, the Inhibition with Plasmodium falciparum [1] was 100%; with Plasmodium falciparum [2], 64%; in the test on HepG2, 49%.

Regarding `CN1CCN(c2ccnc3ccc(NC(=O)Nc4ccc5ccccc5c4)cc23)CC1.Cl`, the Inhibition stood at 100% in the test with Plasmodium falciparum [1], 99% in the test with Plasmodium falciparum [2] and 2% with HepG2.

`CCN(CC)/C(=N/C(=N)Nc1ccc(C)cc1)NCCCCCCN/C(=N\C(=N)Nc1ccc(C)cc1)N(CC)CC`: the Inhibition in the test with Plasmodium falciparum [1] is 97%; in the test with Plasmodium falciparum [2] it was 98%; with HepG2, 10%.

With `O=C(Cn1c(CCc2cccc(F)c2F)nc(=O)c2ccccc21)N(Cc1ccc(-c2ccc(C(F)(F)F)cc2)cc1)C1CCN(C2CCSCC2)CC1.O=C(O)C(O)C(O)C(=O)O`, the Inhibition is given as 99% in the test with Plasmodium falciparum [1], 93% in the test on Plasmodium falciparum [2] and 97% in the test with HepG2.

On to `COc1cccc(C2CCN(CCN3CCC(NC(=O)c4ccc(-c5ccc(Cl)cc5)cc4)CC3)CC2)c1`, for which the Inhibition in the test on Plasmodium falciparum [1] was determined as 93%; with Plasmodium falciparum [2] it was 42%; in the test with HepG2, 31%.

Take `Cc1cc(NC(=O)NCCN2CCC(NS(=O)(=O)c3ccc(Br)cc3)C2)c2ccccc2n1.O=C(O)C(F)(F)F` (centres undefined): the results for the Inhibition in the test with Plasmodium falciparum [1], with Plasmodium falciparum [2] and in the test with HepG2 were 99%, 51% and 9%, respectively.

Consider `O=C(Nc1ccccc1)N(Cc1ccc(-c2cccc(CNCc3ccc4c(c3)OCO4)c2)cc1)C1CCN(Cc2ccccc2)CC1.O=C(O)C(F)(F)F`, for which the values for the Inhibition with Plasmodium falciparum [1], with Plasmodium falciparum [2] and with HepG2 were 100%, 65% and 29%, respectively.

For `CN(Cc1cccc(F)c1)C1CCN(c2cc(NC(=O)c3ccc(F)cc3)ccn2)C1.O=C(O)C(F)(F)F` (centres undefined), the values for the Inhibition with Plasmodium falciparum [1], with Plasmodium falciparum [2] and in the test with HepG2 were 83%, 14% and 7%, respectively.

Take `CCCCCN1CCC(NS(=O)(=O)c2cccc(C(=O)Nc3cccc(C(F)(F)F)c3)c2)C1.O=C(O)C(F)(F)F` (centres undefined): the Inhibition in the test on Plasmodium falciparum [1] is given as 86%; in the test with Plasmodium falciparum [2] it was 17%; in the test on HepG2 it was 25%.

Regarding `COc1ccc(-c2nc3c4ccccc4c4ccc(I)cc4c3[nH]2)cc1`, the values for the Inhibition with Plasmodium falciparum [1], in the test with Plasmodium falciparum [2] and with HepG2 were 96%, 16% and 4%, respectively.

As to `COc1ccc2nccc(N3CCC(NCCNCc4ccc5c(n4)NC(=O)CS5)C3)c2n1.Cl` (centres undefined), the values for the Inhibition in the test on Plasmodium falciparum [1], in the test with Plasmodium falciparum [2] and in the test on HepG2 were 100%, 5% and 0%, respectively.

`CN(C)CCOc1ccc(NC(=O)NC(C)(C)c2nc(-c3ccc(Cl)c(O)c3)c(-c3ccncc3)[nH]2)cc1.Cl`: the Inhibition is listed as 98% in the test with Plasmodium falciparum [1], 98% in the test with Plasmodium falciparum [2] and 22% with HepG2.

In the case of `Cc1ccc(C(=O)Nc2cccc([N+](=O)[O-])c2)cc1S(=O)(=O)N1CC(C)CC(C)C1` (centres undefined), the results for the Inhibition in the test with Plasmodium falciparum [1], with Plasmodium falciparum [2] and in the test on HepG2 were 100%, 42% and 24%, respectively.

For `C=CCN(C(=O)c1ccc(Cl)c([N+](=O)[O-])c1)c1nc(-c2ccccc2)cs1`, the Inhibition came to 100% with Plasmodium falciparum [1], 99% in the test on Plasmodium falciparum [2] and 0% with HepG2.

With `COc1ccc2nc3cc(Cl)ccc3c(Nc3ccc(O)c(CN4CC5CCC(CC5)C4)c3)c2c1.Cl`, the Inhibition in the test with Plasmodium falciparum [1] came to 100%; in the test on Plasmodium falciparum [2] it was 100%; in the test with HepG2 it was 17%.

Consider `O=C(Nc1cccc(C(F)(F)F)c1)Nc1ccc(Cl)c(C(F)(F)F)c1`, for which the values for the Inhibition in the test on Plasmodium falciparum [1], in the test with Plasmodium falciparum [2] and in the test on HepG2 were 99%, 99% and 0%, respectively.
